Laboratory results published in PubChem BioAssay AID720597 (Broad Institute, 2013).
Entries with a potency or affinity are not part of this list. Calls of active or inactive are those of the source.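 Rule for the calls: active = fitted half-maximal dose no more than twice the top valid tested dose, for compounds that lower signal; inconclusive = fit invalid, or curve flat with activity between -70 and -30; inactive = potency past limit, curve flat within ±30, or signal increasing.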

What follows are molecules tested against NAD-dependent protein deacylase sirtuin-5, mitochondrial (Homo sapiens) (UniProt Q9NXA8) (assay: SIRT5 deacylase inhibitors, dose response, biochemical, fluorescence imaging, cherry-pick, set 6 (AID 720597;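 note: lower AMC signal can also come from blocking the trypsin step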)). Settings: Purified SirT5, succinyl-peptide-AMC/trypsin fluorescence; series mostly up to 15 µM.
Sequence of NAD-dependent protein deacylase sirtuin-5, mitochondrial (Homo sapiens) (Q9NXA8 whole entry, looked up): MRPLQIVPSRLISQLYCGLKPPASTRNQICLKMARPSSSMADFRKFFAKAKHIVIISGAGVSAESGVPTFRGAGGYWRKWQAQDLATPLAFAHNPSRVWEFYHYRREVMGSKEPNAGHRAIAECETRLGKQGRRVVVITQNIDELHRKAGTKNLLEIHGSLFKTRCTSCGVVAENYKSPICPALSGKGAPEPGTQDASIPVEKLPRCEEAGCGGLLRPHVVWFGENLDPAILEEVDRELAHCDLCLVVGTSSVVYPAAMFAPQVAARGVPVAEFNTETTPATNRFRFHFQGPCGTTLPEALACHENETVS

outcome, inactive:
COc1ccc(NC(=O)Nc2ccc3c(c2)C(=O)N([C@@H](C)CO)C[C@@H](C)[C@@H](CN(C)Cc2ccc(C(F)(F)F)cc2)O3)cc1
C[C@@H]1CN([C@@H](C)CO)C(=O)c2cc(C#CCN(C)C)cnc2O[C@@H]1CN(C)Cc1ccncc1
COc1ccc(S(=O)(=O)Nc2ccc3c(c2)C(=O)N([C@H](C)CO)C[C@H](C)[C@H](CN(C)Cc2ccc(Oc4ccccc4)cc2)O3)cc1
Cc1ccc(S(=O)(=O)N(C)C[C@H]2Oc3ncc(-c4ccncc4)cc3C(=O)N([C@@H](C)CO)C[C@@H]2C)cc1
C[C@@H]1CCCCO[C@H](CN(C)S(=O)(=O)c2ccc(Cl)cc2)[C@H](C)CN([C@H](C)CO)C(=O)c2cc(NS(=O)(=O)c3ccc(F)cc3)ccc2O1
CO[C@H]1CN(C)C(=O)c2cc(NC(=O)CC(F)(F)F)ccc2OC[C@@H](C)N(C(=O)C2CCCCC2)C[C@@H]1C
O=C(C[C@H]1C[C@@H]2c3cc(NC(=O)C4CCC4)ccc3O[C@@H]2[C@@H](CO)O1)NCc1ccc(-c2ccccc2)cc1
CCNC(=O)C[C@H]1CC[C@@H]2[C@H](COC[C@H](O)CN2C(=O)Nc2ccc(C(F)(F)F)cc2)O1
C[C@@H]1CN([C@H](C)CO)C(=O)c2cc(C#CCN(C)C)cnc2O[C@H]1CN(C)Cc1ccncc1
COc1cccc(-c2cn(CC[C@@H]3CC[C@H](NC(=O)CC4CC4)[C@@H](CO)O3)nn2)c1
C[C@@H]1CN([C@H](C)CO)S(=O)(=O)c2ccc(C#Cc3ccc(F)cc3)cc2O[C@H]1CN(C)S(=O)(=O)c1ccc(F)cc1
C[C@H](NC(=O)C[C@@H]1CC[C@H]2[C@@H](COC[C@@H](O)CN2C(=O)Nc2cccc(F)c2)O1)c1ccccc1
C[C@@H]1CN([C@H](C)CO)C(=O)c2cc(NS(=O)(=O)c3ccc(Cl)cc3)ccc2O[C@@H](C)CCCCO[C@H]1CN(C)C(=O)Nc1ccc(C(F)(F)F)cc1
CNC[C@H]1Oc2c(NC(=O)c3ccc(-c4nccs4)cc3)cccc2C(=O)N([C@H](C)CO)C[C@H]1C
CCCNC(=O)N1[C@H](CO)[C@H](c2ccccc2)C12CN(C(=O)CC1CC1)C2
COc1ccc(CN2C[C@@H](O)COC[C@H]3O[C@H](CC(=O)NCCN4CCCC4)CC[C@@H]32)cc1
C[C@@H]1CN([C@H](C)CO)C(=O)c2cc(NS(=O)(=O)c3cn(C)cn3)ccc2O[C@H]1CN(C)C(=O)Nc1ccccc1
COc1ccc(C#Cc2ccc([C@@H]3[C@H]4CN(C(=O)c5cccnc5)CC(=O)N4[C@H]3CO)cc2)cc1
CC(C)CN(C[C@H]1N[C@H](CO)[C@@H]1c1ccccc1)C(=O)C1CCCCC1
C[C@@H]1CN([C@H](C)CO)C(=O)c2cc(NC(=O)Cc3ccccc3)ccc2O[C@@H]1CN(C)Cc1ccc(Oc2ccccc2)cc1
O=C(CCN1CCCCC1)N[C@@H]1CC[C@@H](CC(=O)N2CCC(Cc3ccccc3)CC2)O[C@@H]1CO
Cc1noc(C)c1S(=O)(=O)N(C)C[C@H]1Oc2ccc(NC(=O)Cn3cnnn3)cc2CC(=O)N([C@H](C)CO)C[C@H]1C
COc1cccc(NC(=O)N2CC(=O)N3[C@H](CO)[C@H](c4ccc(C#CCC5CCCC5)cc4)[C@H]3C2)c1
COc1ccccc1-c1ccc2c(c1)O[C@H](CN(C)S(=O)(=O)c1ccccc1)[C@@H](C)CN([C@@H](C)CO)S2(=O)=O
COCC(=O)NC[C@H]1N[C@H](CO)[C@H]1c1ccc(C2=CCCCC2)cc1
C[C@@H]1CN([C@@H](C)CO)S(=O)(=O)c2ccc(C#Cc3ccccc3)cc2O[C@H]1CN(C)C(=O)C1CC1
CC(C)CC#Cc1ccc2c(c1)O[C@H](CN(C)C(=O)C1CCCCC1)[C@H](C)CN([C@@H](C)CO)S2(=O)=O
COc1ccc(S(=O)(=O)N(C)C[C@H]2OCCCC[C@H](C)Oc3ccc(NS(=O)(=O)c4ccc(C)cc4)cc3C(=O)N([C@H](C)CO)C[C@@H]2C)cc1
CC(C)C#Cc1cnc2c(c1)C(=O)N([C@@H](C)CO)C[C@H](C)[C@H](CN(C)C(=O)c1ccccc1)O2
C[C@@H]1CN([C@H](C)CO)C(=O)Cc2cc(NC(=O)Nc3ccc(F)cc3)ccc2O[C@@H]1CN(C)Cc1ccc2c(c1)OCO2
COCCNC(=O)c1cc2c(c(-c3cccc(-c4cccc(F)c4)c3)n1)[C@@H](CCO)N([S@](=O)C(C)(C)C)C2
Cc1ccc(-c2cnc3c(c2)C(=O)N([C@@H](C)CO)C[C@H](C)[C@@H](CN(C)C(=O)c2cccnc2)O3)cc1
CCCNC(=O)N1CC2(C1)[C@H](c1ccccc1)[C@H](CO)N2C(=O)C1CC1
CN(C)C(=O)c1cccc(-c2ccc(C3[C@@H]4CN(C(=O)c5ccccn5)C[C@H]3N4)cc2)c1 (stereo not given in full)
C[C@@H]1CN([C@H](C)CO)C(=O)c2cccc(NC(=O)C3CCCCC3)c2O[C@@H]1CN(C)CC1CC1
C[C@@H]1CN([C@H](C)CO)C(=O)c2c(c3ccccc3n2C)-c2ccccc2CO[C@H]1CN(C)Cc1cccc2c1OCCCO2
Cc1cccc(-c2ccc([C@@H]3[C@@H](CO)N4C(=O)CN(S(=O)(=O)c5cccc(F)c5)C[C@@H]34)cc2)c1
C[C@@H]1CCCCO[C@H](CN(C)C(=O)Nc2ccc(C(F)(F)F)cc2)[C@@H](C)CN([C@H](C)CO)C(=O)c2cc(NS(=O)(=O)c3ccc(Cl)cc3)ccc2O1
C/C=C/c1ccc([C@@H]2[C@@H](CO)N(C(C)=O)[C@H]2CN(C(=O)COC)C(C)C)cc1
C[C@H]1CCCCO[C@H](CN(C)Cc2ccc(C(F)(F)F)cc2)[C@@H](C)CN([C@@H](C)CO)C(=O)c2cc(NS(=O)(=O)c3ccccc3)ccc2O1
